Measurements taken from the supplement of paper PMC10849652.
Of roughly 8,800 targets only a part is listed; those with a hit were picked by preference. About 0.5% of all pairs of compound and target were hits.

Experiments:
Assay in all cases: log2 fold change, soluble protein after heating vs DMSO (PISA); higher = thermal stabilisation; K562 lysate, 10 uM; active = over 0.2 and 3.5 SD of the protein, either way, in both replicates (recomputed)
ibrutinib = compound: C=CC(=O)N1CCC[C@@H](n2nc(-c3ccc(Oc4ccccc4)cc3)c3c(N)ncnc32)C1 [ibrutinib]
Summary of the method: (§1)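 Dounce homogenisation of K562 pellets in PBS pH 7.4 with 1 mM MgCl2 produced a crude extract, used at 1 mg/mL protein. Exposure to 10 μM compound lasted 30 min, and aliquots were then heated for 3 min across 48°C-58°C, pooled and brought to 0.5% NP-40 at 4°C. The supernatant after 21,000xg for 90 min was quantified by TMTpro 16plex LC-MS/MS with channel sums equalised. Duplicate values are given as log-two fold change in thermal stability relative to solvent controls.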

[1] = compound: CC(=O)c1cnc2ccc(-c3cc(Cl)c(O)c(Cl)c3)nc2c1N[C@H]1CC[C@H](CN(C)C)CC1
Summary of the method: as §1

ralimetinib = compound: CC(C)(C)Cn1c(N)nc2ccc(-c3[nH]c(C(C)(C)C)nc3-c3ccc(F)cc3)nc21 [ralimetinib]
Summary of the method: as §1

[2] = compound: CC(C)(O)CC(=O)NCCn1ccc2ncnc(Nc3ccc(Oc4cccc(C(F)(F)F)c4)c(Cl)c3)c21
Summary of the method: as §1

[3] = compound: CC(C)C1=C2N=C(C=C(N2N=C1)NCC3=CC=CC=C3)NCCCCCCN
Summary of the method: as §1

[4] = compound: CC1=C(C(CC(=O)N1)C2=CC=C(C=C2)C(F)(F)F)C(=O)NC3=C(C=C4C(=C3)C=NN4)F
Summary of the method: as §1

[5] = compound: CC1=C(C2=C(C=C1)C(=O)C3=CC=CC=C3N2CCCN)C
Summary of the method: as §1

[6] = compound: CC1=C(C=C(C=C1)NC(=O)C2=CC(=CC=C2)C(C)(C)C#N)NC3=CC4=C(C=C3)N=CN(C4=O)C
Summary of the method: as §1

[7] = compound: CC1=C(C=C(C=C1)NC(=O)C2=CC(=CC=C2)N(C)C)NC(=O)C3=CC=C(C=C3)O
Summary of the method: as §1

[8] = compound: CC1=CC=C(C=C1)SC2=C3C=C(SC3=CN=C2)C(=O)N
Summary of the method: as §1

Measured: log2 fold change

CCDC32 isoform 2 (UniProt Q9BV29)
Sequence of UniProt Q9BV29 (Q9BV29 whole entry, looked up): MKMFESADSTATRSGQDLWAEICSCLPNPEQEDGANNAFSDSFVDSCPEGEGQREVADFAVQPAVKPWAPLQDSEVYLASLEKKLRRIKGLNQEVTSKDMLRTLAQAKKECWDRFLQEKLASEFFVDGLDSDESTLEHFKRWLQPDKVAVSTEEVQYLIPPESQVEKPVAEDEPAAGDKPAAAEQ
inactive: [1] 0.026 | ralimetinib -0.005 | [2] 0 | [3] 0.047 | [4] -0.017 | [5] -0.03 | [6] 0.051 | [7] 0.028 | [8] 0.03
active: ibrutinib 0.276

CEP295 isoform 3 (UniProt Q9C0D2)
inactive: ibrutinib -0.182 | [1] -0.048 | ralimetinib 0.005 | [2] 0.009 | [3] -0.019 | [4] 0.02 | [6] 0.041 | [7] 0 | [8] 0.053

BTRC (UniProt Q9Y297)
inactive: ibrutinib 0.026 | [1] 0.012 | ralimetinib 0.068 | [2] -0.033 | [3] 0.045 | [4] 0.015 | [7] 0.075 | [8] -0.002

CARHSP1 (UniProt H3BNU9)
inactive: ibrutinib 0.147 | [1] -0.005 | [4] -0.107 | [8] 0.107

CDCA8 (UniProt Q53HL2)
Sequence of UniProt Q53HL2 (Q53HL2 whole entry, looked up): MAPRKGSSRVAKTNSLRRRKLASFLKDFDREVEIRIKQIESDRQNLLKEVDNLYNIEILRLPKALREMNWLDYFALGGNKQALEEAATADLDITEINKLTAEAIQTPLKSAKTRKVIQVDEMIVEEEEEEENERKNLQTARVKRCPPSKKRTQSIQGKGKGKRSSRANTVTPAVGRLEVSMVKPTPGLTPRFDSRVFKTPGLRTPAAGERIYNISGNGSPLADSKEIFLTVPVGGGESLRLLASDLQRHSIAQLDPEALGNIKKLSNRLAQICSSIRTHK
inactive: ibrutinib 0.047 | [3] -0.082 | [4] 0.038 | [5] 0.011

C8orf88 (UniProt P0DMB2)
inactive: ibrutinib -0.004 | ralimetinib 0.06 | [2] 0.047 | [3] -0.05 | [5] 0.006 | [6] 0.052 | [7] 0.022

B3GALT6 (UniProt Q96L58)
inactive: ibrutinib -0.025 | ralimetinib 0.065 | [2] 0.23 | [3] -0.025 | [5] -0.112 | [6] -0.168 | [7] -0.046

CANX (UniProt D6RHJ3)
inactive: [1] -0.013 | [4] 0.021 | [8] -0.008

C15orf39 (UniProt Q6ZRI6)
inactive: ibrutinib -0.141 | ralimetinib -0.005 | [2] -0.029 | [3] -0.06 | [4] 0.104 | [5] 0.039 | [6] -0.03 | [7] 0.019

CCDC130 (UniProt P13994)
inactive: ibrutinib -0.232 | ralimetinib 0.181 | [2] 0.077 | [3] -0.112 | [6] 0.252 | [7] 0.072

BCORL1 isoform 3 (UniProt Q5H9F3)
inactive: ralimetinib -0.07 | [2] 0.075 | [3] 0.074 | [5] 0.001 | [6] -0.321 | [7] -0.01

CEP128 (UniProt Q6ZU80)
inactive: ibrutinib 0.166 | ralimetinib -0.06 | [2] -0.001 | [5] 0.078 | [7] -0.03

CEBPZOS (UniProt A8MTT3)
inactive: [1] 0.02 | ralimetinib 0.035 | [2] 0.022 | [3] -0.047 | [4] -0.054 | [5] 0.04 | [6] 0.112 | [7] -0.032 | [8] 0.012

ATXN2 (UniProt F8WB06)
inactive: [5] 0.187

CDKL5 (UniProt O76039)
inactive: [1] 0.088 | [5] -0.351 | [6] 0.111 | [8] -0.019

CEP152 (UniProt O94986)
Sequence of UniProt O94986 (O94986 whole entry, looked up): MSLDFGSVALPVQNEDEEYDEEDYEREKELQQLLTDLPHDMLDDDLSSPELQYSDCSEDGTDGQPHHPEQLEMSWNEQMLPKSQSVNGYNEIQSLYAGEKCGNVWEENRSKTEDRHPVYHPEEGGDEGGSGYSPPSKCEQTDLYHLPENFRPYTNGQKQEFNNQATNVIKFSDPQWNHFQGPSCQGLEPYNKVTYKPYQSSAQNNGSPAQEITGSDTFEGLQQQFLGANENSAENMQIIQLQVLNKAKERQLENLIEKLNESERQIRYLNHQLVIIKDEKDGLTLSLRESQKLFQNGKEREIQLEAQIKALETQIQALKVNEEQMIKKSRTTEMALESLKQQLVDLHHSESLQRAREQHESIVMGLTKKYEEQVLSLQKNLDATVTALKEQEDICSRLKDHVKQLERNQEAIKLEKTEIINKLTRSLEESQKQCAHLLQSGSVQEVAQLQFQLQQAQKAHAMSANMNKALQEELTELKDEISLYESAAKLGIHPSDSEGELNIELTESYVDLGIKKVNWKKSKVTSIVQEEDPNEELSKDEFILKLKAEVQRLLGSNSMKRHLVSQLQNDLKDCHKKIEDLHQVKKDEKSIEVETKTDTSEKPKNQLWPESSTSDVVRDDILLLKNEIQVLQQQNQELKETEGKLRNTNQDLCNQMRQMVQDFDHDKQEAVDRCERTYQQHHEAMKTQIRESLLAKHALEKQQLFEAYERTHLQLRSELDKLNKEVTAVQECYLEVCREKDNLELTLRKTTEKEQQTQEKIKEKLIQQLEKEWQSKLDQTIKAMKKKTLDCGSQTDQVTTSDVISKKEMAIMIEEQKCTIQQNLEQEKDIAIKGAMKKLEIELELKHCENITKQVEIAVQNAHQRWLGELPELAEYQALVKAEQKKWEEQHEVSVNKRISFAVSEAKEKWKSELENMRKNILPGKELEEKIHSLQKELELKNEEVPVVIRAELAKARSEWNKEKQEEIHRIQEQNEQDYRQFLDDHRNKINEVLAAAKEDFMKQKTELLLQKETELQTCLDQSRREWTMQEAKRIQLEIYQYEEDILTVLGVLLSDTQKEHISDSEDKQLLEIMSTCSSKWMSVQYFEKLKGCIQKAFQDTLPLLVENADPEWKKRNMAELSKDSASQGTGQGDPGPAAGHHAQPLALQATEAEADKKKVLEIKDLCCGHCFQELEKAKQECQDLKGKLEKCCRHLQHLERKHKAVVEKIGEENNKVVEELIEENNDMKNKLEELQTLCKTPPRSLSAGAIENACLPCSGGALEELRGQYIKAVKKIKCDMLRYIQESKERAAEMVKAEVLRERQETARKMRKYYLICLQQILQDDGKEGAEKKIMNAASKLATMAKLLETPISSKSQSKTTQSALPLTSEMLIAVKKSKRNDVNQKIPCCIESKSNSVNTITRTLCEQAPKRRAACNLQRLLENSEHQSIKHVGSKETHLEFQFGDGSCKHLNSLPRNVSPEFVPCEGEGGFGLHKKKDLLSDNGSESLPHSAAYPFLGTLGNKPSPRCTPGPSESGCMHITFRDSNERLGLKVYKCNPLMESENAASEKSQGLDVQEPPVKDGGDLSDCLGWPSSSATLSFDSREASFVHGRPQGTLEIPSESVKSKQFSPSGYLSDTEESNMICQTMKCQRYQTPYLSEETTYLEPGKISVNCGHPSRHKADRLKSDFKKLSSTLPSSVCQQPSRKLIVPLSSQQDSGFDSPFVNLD
inactive: ibrutinib -0.077 | ralimetinib 0.144 | [2] -0.092 | [3] -0.062 | [4] -0.04 | [5] -0.071 | [6] 0.095 | [7] -0.067

BTK isoform 2 (UniProt Q06187)
inactive: [1] 0.012 | ralimetinib 0.014 | [2] 0.02 | [3] -0.01 | [4] 0.005 | [5] -0.032 | [6] 0.055 | [7] 0.042 | [8] -0.011

CACUL1 (UniProt Q86Y37)
inactive: [1] 0.164 | ralimetinib -0.023 | [2] 0.073 | [3] 0.027 | [5] -0.165 | [6] -0.126 | [7] 0.115 | [8] -0.09

AVEN (UniProt Q9NQS1)
inactive: ibrutinib -0.03 | ralimetinib -0.061 | [2] -0.079 | [3] 0.055 | [4] 0.009 | [5] 0.027 | [6] 0.1 | [7] -0.08

CD80 (UniProt P33681)
inactive: [1] 0.034 | ralimetinib 0.207 | [2] -0.051 | [3] -0.136 | [4] 0.106 | [5] -0.084 | [6] 0.043 | [7] -0.119 | [8] 0.014

BMT2 (UniProt Q1RMZ1)
inactive: [4] 0.586

CASC1 (UniProt Q6TDU7)
inactive: ibrutinib 0.24 | ralimetinib 0.078 | [2] -0.093 | [7] 0.097

CDC25A (UniProt P30304)
inactive: [1] -0.009 | ralimetinib 0.014 | [2] -0.044 | [3] 0.019 | [4] -0.017 | [5] 0.012 | [6] 0.087 | [7] 0.015 | [8] 0.002

C3AR1 (UniProt Q16581)
inactive: ibrutinib 0.018 | [4] 0.001 | [6] -0.074

CAPNS1 (UniProt K7ES78)
inactive: [1] 0.028 | ralimetinib 0.061 | [2] -0.196 | [3] -0.101 | [5] 0.025 | [6] 0.148 | [7] -0.105 | [8] -0.075

CEP57L1 (UniProt Q8IYX8)
inactive: ibrutinib -0.039 | ralimetinib 0.171 | [2] -0.272 | [3] -0.049 | [4] 0.11 | [5] -0.191 | [6] -0.037 | [7] -0.044

ATG4D (UniProt Q86TL0)
inactive: ibrutinib -0.086 | ralimetinib 0.049 | [2] 0.074 | [5] 0.319 | [6] -0.096 | [7] -0.052

ATPSCKMT (UniProt Q6P4H8)
inactive: ibrutinib -0.042 | ralimetinib -0.15 | [2] 0.088 | [5] 0.019 | [6] -0.015 | [7] -0.001

CDC14A isoform 2 (UniProt Q9UNH5)
inactive: [1] 0.107 | ralimetinib -0.336 | [2] -0.135 | [4] -0.04 | [6] 0.145 | [7] 0.219 | [8] 0.006

CHD9 (UniProt Q3L8U1)
Sequence of UniProt Q3L8U1 (Q3L8U1 whole entry, looked up): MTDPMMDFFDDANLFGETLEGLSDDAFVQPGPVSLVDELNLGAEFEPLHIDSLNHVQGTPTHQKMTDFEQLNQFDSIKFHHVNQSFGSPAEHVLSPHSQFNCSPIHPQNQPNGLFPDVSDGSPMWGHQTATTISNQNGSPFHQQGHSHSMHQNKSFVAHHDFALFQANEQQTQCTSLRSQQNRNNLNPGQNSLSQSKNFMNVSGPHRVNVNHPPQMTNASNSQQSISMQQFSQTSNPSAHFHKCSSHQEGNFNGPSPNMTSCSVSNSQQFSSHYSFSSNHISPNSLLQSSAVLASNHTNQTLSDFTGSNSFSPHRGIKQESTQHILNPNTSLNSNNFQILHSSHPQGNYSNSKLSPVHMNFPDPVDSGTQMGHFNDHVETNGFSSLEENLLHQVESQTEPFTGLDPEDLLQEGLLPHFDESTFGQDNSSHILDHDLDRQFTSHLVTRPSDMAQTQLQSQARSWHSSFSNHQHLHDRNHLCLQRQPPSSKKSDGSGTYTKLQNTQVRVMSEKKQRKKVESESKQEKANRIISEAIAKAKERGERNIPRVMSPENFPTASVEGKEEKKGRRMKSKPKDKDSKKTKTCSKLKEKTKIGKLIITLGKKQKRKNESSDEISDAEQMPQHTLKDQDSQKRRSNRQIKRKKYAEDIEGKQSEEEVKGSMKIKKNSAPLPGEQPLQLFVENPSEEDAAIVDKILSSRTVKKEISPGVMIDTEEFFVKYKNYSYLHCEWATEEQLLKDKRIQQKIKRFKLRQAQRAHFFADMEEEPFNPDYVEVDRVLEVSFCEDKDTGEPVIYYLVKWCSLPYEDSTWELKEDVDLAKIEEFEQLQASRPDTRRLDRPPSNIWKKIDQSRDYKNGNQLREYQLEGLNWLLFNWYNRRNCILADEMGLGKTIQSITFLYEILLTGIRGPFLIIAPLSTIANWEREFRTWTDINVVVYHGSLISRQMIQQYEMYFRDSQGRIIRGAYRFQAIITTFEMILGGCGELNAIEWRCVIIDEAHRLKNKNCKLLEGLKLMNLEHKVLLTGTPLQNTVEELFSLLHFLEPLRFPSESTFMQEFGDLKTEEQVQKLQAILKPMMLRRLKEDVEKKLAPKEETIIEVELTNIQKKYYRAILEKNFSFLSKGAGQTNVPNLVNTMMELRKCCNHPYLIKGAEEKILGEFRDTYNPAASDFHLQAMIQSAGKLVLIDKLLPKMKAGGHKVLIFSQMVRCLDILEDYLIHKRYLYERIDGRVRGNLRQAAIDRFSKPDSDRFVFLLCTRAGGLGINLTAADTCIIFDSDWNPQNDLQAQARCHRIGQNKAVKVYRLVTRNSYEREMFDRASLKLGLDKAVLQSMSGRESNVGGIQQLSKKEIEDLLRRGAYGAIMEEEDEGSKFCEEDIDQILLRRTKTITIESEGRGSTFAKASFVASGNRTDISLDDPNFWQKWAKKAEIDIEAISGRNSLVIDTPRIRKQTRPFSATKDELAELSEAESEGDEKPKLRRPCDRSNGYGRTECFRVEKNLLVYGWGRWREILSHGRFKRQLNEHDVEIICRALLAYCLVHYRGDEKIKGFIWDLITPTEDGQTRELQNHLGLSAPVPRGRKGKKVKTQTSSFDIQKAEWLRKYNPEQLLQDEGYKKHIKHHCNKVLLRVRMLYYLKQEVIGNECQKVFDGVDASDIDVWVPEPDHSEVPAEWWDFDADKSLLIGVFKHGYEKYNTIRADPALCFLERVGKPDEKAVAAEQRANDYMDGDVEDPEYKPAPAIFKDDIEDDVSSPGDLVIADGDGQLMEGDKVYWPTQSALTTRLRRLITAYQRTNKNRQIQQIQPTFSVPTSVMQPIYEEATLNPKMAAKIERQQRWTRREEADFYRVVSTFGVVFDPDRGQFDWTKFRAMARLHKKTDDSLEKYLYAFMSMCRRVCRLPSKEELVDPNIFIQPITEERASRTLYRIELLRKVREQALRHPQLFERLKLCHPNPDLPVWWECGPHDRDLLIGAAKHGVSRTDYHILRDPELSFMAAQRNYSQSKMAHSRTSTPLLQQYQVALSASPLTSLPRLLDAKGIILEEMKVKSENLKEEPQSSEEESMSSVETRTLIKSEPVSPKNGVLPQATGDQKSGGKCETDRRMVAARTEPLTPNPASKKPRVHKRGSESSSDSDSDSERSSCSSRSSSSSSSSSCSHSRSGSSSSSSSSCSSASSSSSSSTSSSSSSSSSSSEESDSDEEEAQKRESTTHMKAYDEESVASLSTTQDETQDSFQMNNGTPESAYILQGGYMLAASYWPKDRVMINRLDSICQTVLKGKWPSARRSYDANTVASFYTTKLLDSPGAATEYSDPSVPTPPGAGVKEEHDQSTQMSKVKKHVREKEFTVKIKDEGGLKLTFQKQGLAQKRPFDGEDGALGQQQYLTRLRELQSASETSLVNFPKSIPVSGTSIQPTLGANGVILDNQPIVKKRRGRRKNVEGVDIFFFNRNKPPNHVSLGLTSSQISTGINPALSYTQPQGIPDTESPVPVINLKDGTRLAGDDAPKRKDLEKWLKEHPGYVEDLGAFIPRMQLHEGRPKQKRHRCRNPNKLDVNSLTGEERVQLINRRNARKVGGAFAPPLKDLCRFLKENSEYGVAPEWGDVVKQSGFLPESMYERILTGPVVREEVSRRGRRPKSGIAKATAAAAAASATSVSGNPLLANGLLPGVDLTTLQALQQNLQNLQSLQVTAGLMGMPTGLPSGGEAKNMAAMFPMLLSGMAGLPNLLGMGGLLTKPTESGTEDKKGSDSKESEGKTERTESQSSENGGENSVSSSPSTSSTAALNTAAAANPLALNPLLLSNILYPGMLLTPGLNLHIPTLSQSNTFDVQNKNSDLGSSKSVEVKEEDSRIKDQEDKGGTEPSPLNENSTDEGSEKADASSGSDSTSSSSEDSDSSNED
inactive: ralimetinib -0.117 | [2] -0.147 | [3] -0.074 | [4] 0.212 | [5] 0.038 | [6] -0.031 | [7] -0.023

BAHCC1 (UniProt Q9P281)
inactive: [1] -0.045 | [3] -0.018 | [4] -0.114 | [5] -0.008 | [6] 0.013 | [8] 0.074

CDAN1 (UniProt H3BPZ6)
inactive: [6] -0.172

BRAF (UniProt P15056)
active: [6] 0.65
inactive: ibrutinib 0.29 | ralimetinib 0.008 | [3] 0.032 | [4] 0.004 | [5] -0.111 | [8] -0.021

BBS7 (UniProt Q8IWZ6)
inactive: ralimetinib 0.047 | [2] 0.015 | [3] -0.021 | [4] 0.077 | [5] 0.182 | [6] 0.181 | [7] -0.013

CCP110 (UniProt O43303)
inactive: ibrutinib -0.008 | ralimetinib 0.082 | [2] 0.001 | [3] 0.054 | [5] -0.186 | [6] 0.01 | [7] 0.113

ATG10 (UniProt Q9H0Y0)
inactive: ibrutinib 0.057 | ralimetinib 0.001 | [2] -0.013 | [3] -0.062 | [4] -0.132 | [5] 0.063 | [6] 0.053 | [7] 0.012

CCND3 (UniProt P30281)
inactive: ibrutinib 0.122 | ralimetinib 0.039 | [2] 0 | [3] 0.032 | [4] -0.104 | [5] -0.063 | [6] -0.021 | [7] -0.067

CCAR2 (UniProt G3V119)
inactive: [1] 0.017 | [8] -0.047

CENPV (UniProt Q7Z7K6)
inactive: ibrutinib 0.036 | ralimetinib 0.352 | [2] -0.235 | [4] 0.182 | [6] 0.121 | [7] -0.13

C1orf131 isoform 5 (UniProt Q8NDD1)
inactive: [1] 0.041 | ralimetinib 0.06 | [2] -0.056 | [3] 0.028 | [4] -0.016 | [5] -0.071 | [6] 0.08 | [7] 0.025 | [8] -0.043

CDK5RAP1 (UniProt Q96SZ6)
inactive: ibrutinib -0.369 | ralimetinib -0.018 | [2] -0.062 | [3] 0.122 | [4] -0.002 | [5] -0.027 | [6] -0.001 | [7] 0.045

CHD4, A0A2R8Y521
inactive: [1] -0.049 | ralimetinib -0.175 | [2] -0.011 | [4] -0.19 | [5] 0.191 | [7] 0.228 | [8] 0.314

CAD (UniProt H7BZB3)
inactive: [3] -0.073

CDK17 isoform 2 (UniProt Q00537)
inactive: ibrutinib -0.029 | ralimetinib -0.019 | [2] -0.003 | [3] -0.037 | [4] -0.162 | [5] -0.08 | [6] 0.029 | [7] 0.057
